Source: PMC6792352, “Limited Chemical Structural Diversity Found to Modulate Thyroid Hormone Receptor in the Tox21 Chemical Library” (Environmental Health Perspectives, 2019)
Structures can show the parent of a compound that is named as a salt. Where two headings read alike, the source gives them in different places.

Tested on: thyroid hormone receptor (endogenous TRα and TRβ)
Set-up: species or system GH3-TRE-Luc (rat pituitary); GH3-TRE-Luc luciferase reporter, antagonist mode against 1 nM T3, loss of signal, qHTS
[1] = read-out: Average AC50 (uM) GH3-TRE-Antag, antagonist mode, 1 nM T3, no GH3 cytotoxicity hit
[2] = read-out: Average AC50 (uM) GH3-TRE-Antag, antagonist mode, 1 nM T3, no GH3 cytotoxicity hit, Average AC50 (uM) GH3-TRE-Antag, 24 h

Compound	AC50 [1]	AC50 [2]
O=C(Nc1ccc([N+](=O)[O-])cc1)Nc1ccc([N+](=O)[O-])cc1 [4,4'-Dinitrodiphenylurea]	0.491 µM	
O=C(O)C1(C(=O)Nc2ccc(Cl)cc2Cl)CC1 [Cyclanilide]	64.4 µM	
CCCCCc1ccc(C)cc1O [Amylmetacresol]	23.6 µM	
CC(=O)OC(c1ccccc1)C(Cl)(Cl)Cl (centres unmarked) [2,2,2-Trichloro-1-phenylethyl acetate]	55.4 µM	
Cn1cc(C(=O)[C@@H]2CCc3nc[nH]c3C2)c2ccccc21 [Ramosetron hydrochloride]	40.9 µM	
CCCCCCn1cc[n+](C)c1 [1-Hexyl-3-methylimidazolium hexafluorophosphate]		53.8 µM
CCCCCCCCCCCCOS(=O)(=O)O [Ammonium dodecyl sulfate]		80.2 µM
CCCCCC[n+]1ccccc1 [1-Hexylpyridinium trifluoromethanesulfonate]		45.4 µM
CCCCCCn1cc[n+](C)c1 [1-Hexyl-3-methylimidazolium chloride]		65.3 µM
CCCCCC[n+]1ccccc1 [1-Hexylpyridinium chloride]		71.1 µM
N=C(N)NC(=O)c1nc(Cl)c(N)nc1N [Amiloride hydrochloride]		56.7 µM
OCCOCCN1CCN(C2=Nc3ccccc3Sc3ccccc32)CC1 [Quetiapine fumarate]		23.5 µM
Nc1c2c(nc3ccccc13)CCCC2 [1,2,3,4-Tetrahydro-9-acridinamine hydrochloride]		92.1 µM
Nc1ccc2cc3ccc(N)cc3nc2c1 [Proflavin hydrochloride]		3.25 µM
